Reference: PubChem BioAssay AID504466 (National Center for Advancing Translational Sciences (NCATS), 2011)
Among all 330,000 compounds or so, about 4,200 (1.3%) were called active. Not shown: some 6% with an inconclusive outcome. Calls follow the shape of the dose curve; as a rule, active = well fitted activation curve with a large enough effect; inconclusive = small, poorly fitted or top-dose-only effect; inactive = no such curve, though single readings can be large or run the other way. What follows is part of a selection rich in actives, with near analogues and random picks from the rest. A call without a number means that no potency is given here.

Assay: qHTS screen for small molecules that induce genotoxicity in human embryonic kidney (HEK293T) cells expressing luciferase-tagged ELG1; also: nearly all actives have a fitted effect of over 60% in size
Conditions: HEK293T ELG1-luciferase reporter, luminescence, 16 h; series mostly up to 46 µM
Text: NIH Molecular Libraries Probe Production Network [MLPCN] NIH Chemical Genomics Center [NCGC] MLPCN Grant: 1 R03 MH092164-01 Assay Provider: Kyungjae Myung, NHGRI, NIH Keywords: MLPCN, qHTS, NCGC, genotoxicity, cancer Assay Overview: Cancer cells divide rapidly compared to normal cells in the body. During cell division, cancer cells need to duplicate their genome by DNA replication. The failure of genome duplication leads to cancer cells' death. Therefore, inhibitors of DNA replication could specifically kill cancer cells. Based on this concept, many chemotherapeutic agents were developed and have been used to treat cancer patients. However, there are a limited number of agents available in the clinical setting, and some of those that do exist have low efficacy and severe side effects. Therefore, if we can find the compounds that effectively block DNA replication either by directly damaging DNA or by inhibiting other cellular mechanisms, the options for cancer treatment will be broadened. With this in mind, we developed a quantitative high-throughput ELG1-luciferase reporter gene assay. Since the level of human ELG1 protein is enhanced in response to genetic stresses, increases in luciferase activity can be used to identify compounds that cause genetic stress.
Assay Protocol Summary: For genotoxicity screening, 2,000 cells in 5 uL/well were dispensed into white, solid-bottom 1536-well plates using a solenoid-based dispenser. Following transfer of 23 nL compound or DMSO vehicle by a pin tool, the plates were incubated 16 hr at 37 °C and 5% CO2. 5 ul ONE-Glo (Promega) was then added to each plate and following a 30 min incubation at room temperature, luciferase activity was quantified on a ViewLux CCD-based plate reader.
Potency is read from the fitted curve at half-maximal effect.

Compound | Potency
Cc1ccccc1N1CCN(CCCOc2ccc3c(C)cc(=O)oc3c2)CC1 | inactive
Cc1cccc(Nc2nc(-c3ccccc3)cs2)n1 | 2.91 µM (active)
COc1ccccc1N(CCOc1ccccc1)S(=O)(=O)c1ccccc1 | inactive
COC(=O)c1ccc(OC(=O)c2cnccn2)cc1 | inactive
COC(=O)[C@]1(Cc2ccccc2)N[C@H](CN(C)S(=O)(=O)c2ccc(OC(F)(F)F)cc2)[C@@H]2C(=O)N(Cc3ccccc3)C(=O)[C@@H]21 | inactive
CCC(=O)N1CCCc2ccccc21 | inactive
COc1ccc(-n2nnnc2-c2nc3ccccc3s2)cc1 | 1.46 µM (active)
O=C(CN1CCN(c2ccccn2)CC1)N1CCc2ccccc21 | inactive
CCOc1ncccc1C(=O)Nc1ccc2c(c1)OCCO2 | inactive
Cc1ccc(C(=O)Oc2coc(CSc3nnc(NC(=O)c4cccs4)s3)cc2=O)cc1C | inactive
Cc1occc1C(=O)Nc1cccc(Cn2cccn2)c1 | inactive
CC(C)CNS(=O)(=O)c1ccc(C(=O)Nc2ccc3c(c2)OCO3)cc1 | inactive
Cc1ccc(O)c(NC(=O)c2cc(-c3ccco3)on2)c1 | 20.6 µM (active)
CCSc1ccccc1C(=O)Nc1ccc2c(c1)OCO2 | inactive
O=C(Nc1cccc(S(=O)(=O)Nc2ccc(Cl)cc2)c1)c1ccc2c(c1)OCCO2 | inactive
O=C(Nc1ccc(C(=O)O)c(O)c1)c1ccccc1 | inactive
Cc1cc(C)cc(NS(=O)(=O)c2ccc(F)cc2)c1 | inactive
COc1ccc(C(CC(=O)c2ccccc2)S(=O)(=O)c2ccccc2)cc1 (stereo not drawn) | 18.4 µM (active)
Cc1nc(NC(=O)c2ccc3c(c2)OCCO3)ccc1Br | inactive
Cc1ccc(NC(=O)NC(=O)c2ccccc2)cc1F | inactive
COc1cccc(-c2ccc3c(c2)S(=O)(=O)c2cccc(C(=O)O)c2C3=O)c1OC | inactive
CN=C(Nc1cccc(S(=O)(=O)N2CCOCC2)c1)c1ccccc1 | inactive
O=C(CSC(=S)N1CCOCC1)c1ccccc1 | 2.06 µM (active)
O=C1[C@@H](c2ccccc2)[C@@H](c2ccccc2)N1c1cccnc1 | inactive
COc1ccccc1N(CC(=O)N/N=C(\C)c1ccccc1O)S(=O)(=O)c1ccc(C)cc1 | inactive
O=C(Nc1cccnc1Cl)c1cc(-c2cccc(Cl)c2)on1 | inactive
CC(C)=C(NC(=O)c1ccccc1)C(=O)N/N=C(\C)c1ccccc1O | inactive
O=C(NCCC(=O)N1O[C@@H]2C=C[C@H]1C2)OCC1c2ccccc2-c2ccccc21 | inactive
